Laboratory results as given in PubChem BioAssay.
Unmarked numbers belong to inactive results. Where a call stands in place of a potency, no number is given. For part of these data: Potency and affinity values are given separately. The source made the active and inactive calls. Unless noted, the rule behind the calls is not given here.

How the values were obtained:
[1] = antimalarial activity against Dd2 strain (AID 2302;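 active = growth inhibition above 50% at the single 2 µM test dose, taken to imply half-maximal potency below 2 µM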); conditions: P. falciparum Dd2 in RBCs, LDH growth readout, 72 h; at 2 µM; hits give high values
[2] = human hepatoma cell viability loss – ATP luminescence, cytotoxicity control for P. falciparum antimalarial project, primary screen (AID 2303;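 active = inhibition above 50%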); conditions: HepG2 viability, 24-48 h, at 10 µM, hits give high values
[3] = biological target: L-lactate dehydrogenase (Plasmodium falciparum (isolate CDC / Honduras)) (UniProt Q27743); test: PfLDH activity inhibition – cell lysate, 3D7 strain, counter-screen for P. falciparum growth inhibition project (AID 2304); conditions: P. falciparum 3D7 crude extract, LDH APAD/NBT absorbance; at 2 µM; hits give high values
L-lactate dehydrogenase (Plasmodium falciparum (isolate CDC / Honduras)), sequence (Q27743 whole entry, looked up): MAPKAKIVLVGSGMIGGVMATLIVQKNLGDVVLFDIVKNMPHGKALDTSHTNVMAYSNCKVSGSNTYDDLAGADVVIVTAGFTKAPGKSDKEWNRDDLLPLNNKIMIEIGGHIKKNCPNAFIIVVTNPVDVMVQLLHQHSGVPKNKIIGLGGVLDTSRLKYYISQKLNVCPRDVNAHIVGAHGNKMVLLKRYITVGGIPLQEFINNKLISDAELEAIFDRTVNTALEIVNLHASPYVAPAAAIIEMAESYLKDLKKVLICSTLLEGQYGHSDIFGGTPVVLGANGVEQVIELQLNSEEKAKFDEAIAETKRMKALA

[4] = inhibition of 3D7 malaria parasite growth – strain 3D7 (AID 2306); conditions: P. falciparum 3D7 erythrocytic growth, LDH absorbance, 72 h; at 2 µM; hits give high values
[5] = biological target: Calcium-dependent protein kinase 1 (Plasmodium falciparum (isolate 3D7)) (UniProt P62344); test: PfCDPK1 kinase inhibitors, biochemical, TCAMS library (AID 1159585; cut-off not given, nearly all actives have IC50 up to about 0.98 µM;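 note: inhibitors leave more ATP so luminescence rises with inhibition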); conditions: recombinant PfCDPK1, Kinase-Glo ATP depletion luminescence
Calcium-dependent protein kinase 1 (Plasmodium falciparum (isolate 3D7)), sequence (P62344 whole entry, looked up): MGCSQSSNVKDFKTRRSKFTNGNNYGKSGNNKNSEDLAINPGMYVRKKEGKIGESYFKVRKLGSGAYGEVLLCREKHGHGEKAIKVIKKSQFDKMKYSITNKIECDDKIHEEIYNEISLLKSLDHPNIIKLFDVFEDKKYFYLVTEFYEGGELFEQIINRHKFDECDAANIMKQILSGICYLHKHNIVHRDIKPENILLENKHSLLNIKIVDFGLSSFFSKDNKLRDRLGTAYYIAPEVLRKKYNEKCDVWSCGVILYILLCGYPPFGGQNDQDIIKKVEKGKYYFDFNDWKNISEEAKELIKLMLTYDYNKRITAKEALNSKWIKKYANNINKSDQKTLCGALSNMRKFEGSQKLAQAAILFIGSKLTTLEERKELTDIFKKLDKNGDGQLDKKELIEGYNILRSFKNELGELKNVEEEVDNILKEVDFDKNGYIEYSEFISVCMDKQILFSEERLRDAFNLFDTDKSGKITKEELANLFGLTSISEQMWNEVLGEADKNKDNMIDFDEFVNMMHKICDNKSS

[6] = biological target: Plasmodium falciparum protein kinase 6 (PK6, PF3D7_1337100) (UniProt Q8IDW1); test: PfPK6 kinase inhibitors, biochemical, TCAMS library (AID 1159586); conditions: recombinant PfPK6, Kinase-Glo ATP depletion luminescence
Plasmodium falciparum protein kinase 6 (PK6, PF3D7_1337100), sequence (Q8IDW1 1-305): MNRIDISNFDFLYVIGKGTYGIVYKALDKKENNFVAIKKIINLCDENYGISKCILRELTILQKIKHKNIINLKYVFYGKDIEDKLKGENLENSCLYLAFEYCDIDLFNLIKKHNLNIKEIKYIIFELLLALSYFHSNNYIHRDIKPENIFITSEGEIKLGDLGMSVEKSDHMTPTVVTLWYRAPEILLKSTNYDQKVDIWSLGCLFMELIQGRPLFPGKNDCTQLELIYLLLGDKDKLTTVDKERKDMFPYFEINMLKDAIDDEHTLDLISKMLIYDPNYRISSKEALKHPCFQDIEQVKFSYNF

[7] = biological target: Protein kinase 7 (PK7), Plasmodium falciparum 3D7 (PF3D7_0213400) (UniProt Q7YTF7); test: inhibition of Plasmodium PK7 catalytic activity – biochemical, TCAMS antimalarial set, Kinase-Glo luminescence (AID 1159587); conditions: recombinant PfPK7, Kinase-Glo ATP depletion luminescence
Protein kinase 7 (PK7), Plasmodium falciparum 3D7 (PF3D7_0213400), sequence (Q7YTF7 1-343): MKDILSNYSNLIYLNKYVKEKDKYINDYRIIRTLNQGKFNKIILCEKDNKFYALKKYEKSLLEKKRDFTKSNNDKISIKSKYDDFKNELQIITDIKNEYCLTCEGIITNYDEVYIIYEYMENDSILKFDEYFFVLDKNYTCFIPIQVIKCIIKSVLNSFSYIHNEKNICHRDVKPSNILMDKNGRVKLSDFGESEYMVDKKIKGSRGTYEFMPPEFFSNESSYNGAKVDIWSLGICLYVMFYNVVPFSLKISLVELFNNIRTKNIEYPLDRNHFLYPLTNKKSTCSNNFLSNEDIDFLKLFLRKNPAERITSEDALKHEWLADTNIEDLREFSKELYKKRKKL

[8] = biological target: Calcium-dependent protein kinase 4 (Plasmodium falciparum (isolate 3D7)) (UniProt Q8IBS5); test: PfCDPK4 kinase inhibitors, biochemical, TCAMS library (AID 1159588; cut-off not given, nearly all actives have IC50 up to about 0.91 µM); conditions: recombinant PfCDPK4, Kinase-Glo ATP depletion luminescence
Calcium-dependent protein kinase 4 (Plasmodium falciparum (isolate 3D7)), sequence (Q8IBS5 whole entry, looked up): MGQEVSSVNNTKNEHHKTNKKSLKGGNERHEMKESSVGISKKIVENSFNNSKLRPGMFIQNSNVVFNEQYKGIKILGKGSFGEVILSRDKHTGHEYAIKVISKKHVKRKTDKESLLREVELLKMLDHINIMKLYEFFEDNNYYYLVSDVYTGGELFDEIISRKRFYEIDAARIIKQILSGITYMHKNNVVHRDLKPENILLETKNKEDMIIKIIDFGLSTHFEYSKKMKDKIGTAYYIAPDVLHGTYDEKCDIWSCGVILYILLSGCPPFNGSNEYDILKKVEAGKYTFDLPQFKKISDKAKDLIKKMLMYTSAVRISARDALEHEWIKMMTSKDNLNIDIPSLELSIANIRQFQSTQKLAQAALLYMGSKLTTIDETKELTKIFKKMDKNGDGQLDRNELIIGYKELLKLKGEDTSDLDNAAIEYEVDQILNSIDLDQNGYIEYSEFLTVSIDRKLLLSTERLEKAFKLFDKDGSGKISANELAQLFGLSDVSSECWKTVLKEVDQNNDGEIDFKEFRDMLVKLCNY

COc1ccc(CC(=O)NC(CCCN2CCC3(CC2)OCc2ccccc23)c2ccc(Cl)c(Cl)c2)cc1 (configuration not stated)
growth inhibition [1]: 53% (active)
inhibition [2]: 40%
inhibition [3]: 5%
growth inhibition [4]: 83% (active)
outcome [5]: inactive
outcome [6]: inactive
outcome [7]: inactive
outcome [8]: inactive

O=C(N[C@H]1CCN(Cc2ccc(OCCCN3CCCCC3)cc2)C1)c1cc(Cl)cc(Cl)c1
growth inhibition [1]: 35%
inhibition [2]: 13%
inhibition [3]: -1%
growth inhibition [4]: 99% (active)
outcome [5]: inactive
outcome [6]: inactive
outcome [7]: inactive
outcome [8]: inactive

COc1ccccc1CCN1CCC(CN(C)Cc2ccc(O)c(Cl)c2)CC1
growth inhibition [1]: 52% (active)
inhibition [2]: 19%
inhibition [3]: -3%
growth inhibition [4]: 101% (active)
outcome [5]: inactive
outcome [6]: inactive
outcome [7]: inactive
outcome [8]: inactive

Cn1c2c(c3ccccc31)CN(CCC1(c3ccc(Cl)c(Cl)c3)CN(C(=O)c3ccccc3)CCO1)CC2 (configuration not stated)
growth inhibition [1]: 88% (active)
inhibition [2]: 10%
inhibition [3]: 3%
growth inhibition [4]: 97% (active)
outcome [5]: inactive
outcome [6]: inactive
outcome [7]: inactive
outcome [8]: inactive

Cn1nccc1C(=O)NCCNCc1ccc(-c2cccc(-c3nc4ccc(C(F)(F)F)cc4[nH]3)c2)cc1
growth inhibition [1]: 99% (active)
inhibition [2]: 51% (active)
inhibition [3]: -8%
growth inhibition [4]: 101% (active)
outcome [5]: inactive
outcome [6]: inactive
outcome [7]: inactive
outcome [8]: inactive

c1cnc2ccc(NCc3ccc(-c4ccc(CNC5CCCC5)cc4)cc3)cc2c1
growth inhibition [1]: 21%
inhibition [2]: 27%
inhibition [3]: -2%
growth inhibition [4]: 97% (active)
outcome [5]: inactive
outcome [6]: inactive
outcome [7]: inactive
outcome [8]: inactive

Fc1ccc2nc(-c3cccc(-c4ccc(CN5CCN(c6ccncc6)CC5)cc4)c3)[nH]c2c1
growth inhibition [1]: 67% (active)
inhibition [2]: 39%
inhibition [3]: 0%
growth inhibition [4]: 100% (active)
outcome [5]: inactive
outcome [6]: inactive
outcome [7]: inactive
outcome [8]: inactive

CCCCc1cc(NCC)nc(Nc2cccc(OC)c2)n1
growth inhibition [1]: 69% (active)
inhibition [2]: 9%
inhibition [3]: -4%
growth inhibition [4]: 97% (active)
outcome [5]: inactive
outcome [6]: inactive
outcome [7]: inactive
outcome [8]: inactive

O=C(NCc1ccc(C(=O)NC2CCCCC2)cc1)c1ccc(O)c(-c2ccc(Cl)c(Cl)c2)c1
growth inhibition [1]: -4%
inhibition [2]: 5%
inhibition [3]: -6%
growth inhibition [4]: 93% (active)
outcome [5]: inactive
outcome [6]: inactive
outcome [7]: inactive
outcome [8]: inactive

CC(Oc1c(C2CCN(CCCCNC(=O)c3ccc(-c4ccc(C#N)cc4)cc3)CC2)ccc2c1CCCC2)C(N)=O (configuration not stated)
growth inhibition [1]: 83% (active)
inhibition [2]: 41%
inhibition [3]: -3%
growth inhibition [4]: 100% (active)
outcome [5]: inactive
outcome [6]: inactive
outcome [7]: inactive
outcome [8]: inactive

COc1ccc(-c2cccc(NC(=O)c3cccc(C#N)c3)c2)cc1CN1CCC(O)CC1
growth inhibition [1]: 13%
inhibition [2]: 30%
inhibition [3]: -3%
growth inhibition [4]: 97% (active)
outcome [5]: inactive
outcome [6]: inactive
outcome [7]: inactive
outcome [8]: inactive

COc1c(C=NNc2nc(Nc3ccccc3)nc(Nc3ccccc3)n2)ccc(Br)c1O
growth inhibition [1]: 37%
inhibition [2]: 63% (active)
inhibition [3]: 5%
growth inhibition [4]: 98% (active)
outcome [5]: inactive
outcome [6]: inactive
outcome [7]: inactive
outcome [8]: inactive

CCOc1ccc2c(NN=Cc3c4ccccc4cc4ccccc34)cc(C)nc2c1
growth inhibition [1]: 94% (active)
inhibition [2]: -4%
inhibition [3]: 0%
growth inhibition [4]: 90% (active)
outcome [5]: inactive
outcome [6]: inactive
outcome [7]: inactive
outcome [8]: inactive

CNCc1ccc(CN(C)c2nc(N)c3cc(OC)c(OC)cc3n2)cc1
growth inhibition [1]: 3%
inhibition [2]: 12%
inhibition [3]: 5%
growth inhibition [4]: 96% (active)
outcome [5]: inactive
outcome [6]: inactive
outcome [7]: inactive
outcome [8]: inactive

Oc1ccc2ccccc2c1CNCCC1CCCCC1
growth inhibition [1]: 99% (active)
inhibition [2]: 16%
inhibition [3]: 5%
growth inhibition [4]: 99% (active)
outcome [5]: inactive
outcome [6]: inactive
outcome [7]: inactive
outcome [8]: inactive

COc1ccc2nccc([C@@H](O)CN3CCC(NC(=O)COc4nc(SCc5ccc(F)cc5)nc5c4CCC5)CC3)c2c1
growth inhibition [1]: 78% (active)
inhibition [2]: 29%
inhibition [3]: -2%
growth inhibition [4]: 96% (active)
outcome [5]: inactive
outcome [6]: inactive
outcome [7]: inactive
outcome [8]: inactive

CN1CCCC1CCCOC(=O)c1ccc(N)cc1 (configuration not stated)
growth inhibition [1]: 2%
inhibition [2]: 8%
inhibition [3]: -2%
growth inhibition [4]: 101% (active)
outcome [5]: inactive
outcome [6]: inactive
outcome [7]: inactive
outcome [8]: inactive

CN(CC(=O)Nc1cc(C(F)(F)F)ccc1-n1cncn1)Cc1ccc2ccccc2c1
growth inhibition [1]: 99% (active)
inhibition [2]: 18%
inhibition [3]: 3%
growth inhibition [4]: 98% (active)
outcome [5]: inactive
outcome [6]: inactive
outcome [7]: inactive
outcome [8]: inactive

O=C(Nc1ccccc1-c1ccccc1)C1CCCN1C(=O)Nc1ccc(Cl)cc1 (configuration not stated)
growth inhibition [1]: 90% (active)
inhibition [2]: -6%
inhibition [3]: -4%
growth inhibition [4]: 96% (active)
outcome [5]: inactive
outcome [6]: inactive
outcome [7]: inactive
outcome [8]: inactive

Cc1noc(C)c1-c1ccc2c(Nc3ccccc3C(C)(C)C)c(C(=O)NC3CCCC3)cnc2c1
growth inhibition [1]: 79% (active)
inhibition [2]: 27%
inhibition [3]: -3%
growth inhibition [4]: 93% (active)
outcome [5]: inactive
outcome [6]: inactive
outcome [7]: inactive
outcome [8]: inactive

CCN1CCc2nc3ccccc3c(C(=O)Nc3ccc(C#N)cc3)c2C1
growth inhibition [1]: 72% (active)
inhibition [2]: 24%
inhibition [3]: -1%
growth inhibition [4]: 99% (active)
outcome [5]: inactive
outcome [6]: inactive
outcome [7]: inactive
outcome [8]: inactive

CSC1=NC(=Nc2c(C)cccc2C)C2(CCC(C(C)(C)C)CC2)N1c1ccc(O)cc1 (configuration not stated)
growth inhibition [1]: 93% (active)
inhibition [2]: 5%
inhibition [3]: 1%
growth inhibition [4]: 97% (active)
outcome [5]: inactive
outcome [6]: inactive
outcome [7]: inactive
outcome [8]: inactive

CCCc1ccc(S(=O)(=O)NC2CCN(c3ccnc(Nc4ccc(F)cc4)n3)C2)cc1 (configuration not stated)
growth inhibition [1]: 56% (active)
inhibition [2]: 40%
inhibition [3]: -6%
growth inhibition [4]: 95% (active)
outcome [5]: inactive
outcome [6]: inactive
outcome [7]: inactive
outcome [8]: inactive

COc1ccc(Nc2nc(NCc3ccc(-n4ccnc4)cc3)cc(-c3ccc(OC)cc3)n2)cc1
growth inhibition [1]: 25%
inhibition [2]: 8%
inhibition [3]: -2%
growth inhibition [4]: 96% (active)
outcome [5]: inactive
outcome [6]: inactive
outcome [7]: inactive
outcome [8]: inactive

CC(=O)N(C)c1cccc(C(=O)Nc2cccc(-c3cccc(-c4nc5ccc(C(F)(F)F)cc5[nH]4)c3)c2)c1
growth inhibition [1]: 41%
inhibition [2]: 49%
inhibition [3]: -5%
growth inhibition [4]: 97% (active)
outcome [5]: inactive
outcome [6]: inactive
outcome [7]: inactive
outcome [8]: inactive

NC(=NCc1ccc(Cl)c(Cl)c1)NC(=NCCCCCCN=C(NC(N)=NCc1ccc(Cl)c(Cl)c1)N1CCCCC1)N1CCCCC1
growth inhibition [1]: 99% (active)
inhibition [2]: 6%
inhibition [3]: -5%
growth inhibition [4]: 100% (active)
outcome [5]: inactive
outcome [6]: inactive
outcome [7]: inactive
outcome [8]: inactive

CCCCOc1ccc(/C=C/c2ccc(-c3c(C)[nH]c(C)c(Cl)c3=O)s2)cc1
growth inhibition [1]: 96% (active)
inhibition [2]: -4%
inhibition [3]: -2%
growth inhibition [4]: 97% (active)
outcome [5]: inactive
outcome [6]: inactive
outcome [7]: inactive
outcome [8]: inactive

CS(=O)(=O)c1ccc(-c2cnc(N)c(-c3cccc(O)c3)c2)cc1
growth inhibition [1]: 97% (active)
inhibition [2]: 48%
inhibition [3]: -3%
growth inhibition [4]: 98% (active)
outcome [5]: inactive
outcome [6]: inactive
outcome [7]: inactive
outcome [8]: inactive

COc1ccc(C(C(=O)NC2CCN(C[C@H](O)c3ccnc4ccc(OC)cc34)CC2)N2CCN(c3ccc(Cl)c(Cl)c3)CC2)cc1 (some centres not stated)
growth inhibition [1]: 79% (active)
inhibition [2]: 12%
inhibition [3]: 2%
growth inhibition [4]: 101% (active)
outcome [5]: inactive
outcome [6]: inactive
outcome [7]: inactive
outcome [8]: inactive

OC(CNc1ccnc(Nc2ccc(Cl)cc2)n1)c1ccccc1C(F)(F)F (configuration not stated)
growth inhibition [1]: 28%
inhibition [2]: 22%
inhibition [3]: 0%
growth inhibition [4]: 98% (active)
outcome [5]: inactive
outcome [6]: inactive
outcome [7]: inactive
outcome [8]: inactive

N#Cc1ccc(NC2(C(=O)N3CCN(c4cccc(Cl)c4)CC3)CC2)c2ccccc12
growth inhibition [1]: 66% (active)
inhibition [2]: -5%
inhibition [3]: 0%
growth inhibition [4]: 94% (active)
outcome [5]: inactive
outcome [6]: inactive
outcome [7]: inactive
outcome [8]: inactive

C=CCn1c(Sc2ccc(C#N)c([N+](=O)[O-])c2)nnc1-c1ccc(OC)cc1
growth inhibition [1]: 74% (active)
inhibition [2]: -5%
inhibition [3]: 0%
growth inhibition [4]: 96% (active)
outcome [5]: inactive
outcome [6]: inactive
outcome [7]: inactive
outcome [8]: inactive

FC(F)(F)c1cnc(Sc2nnc(-c3ccco3)o2)c(Cl)c1
growth inhibition [1]: 97% (active)
inhibition [2]: -1%
inhibition [3]: -4%
growth inhibition [4]: 98% (active)
outcome [5]: inactive
outcome [6]: inactive
outcome [7]: inactive
outcome [8]: inactive

O=C(Nc1cc(Cl)ccc1Cl)N[C@H]1CCN(CCCCCNC(=O)[C@@H]2C[C@H]2c2ccc(Cl)c(Cl)c2)C1
growth inhibition [1]: 1%
inhibition [2]: 49%
inhibition [3]: 0%
growth inhibition [4]: 97% (active)
outcome [5]: inactive
outcome [6]: inactive
outcome [7]: inactive
outcome [8]: inactive

CNc1cc(-c2ccc3ccnc(N)c3c2)nc(N)n1
growth inhibition [1]: 81% (active)
inhibition [2]: 23%
inhibition [3]: -2%
growth inhibition [4]: 100% (active)
outcome [5]: inactive
outcome [6]: inactive
outcome [7]: inactive
outcome [8]: inactive

N#CC(c1ccc(F)cc1)c1ccc2c(C(F)(F)F)cc(C(F)(F)F)nc2n1 (configuration not stated)
growth inhibition [1]: 89% (active)
inhibition [2]: 9%
inhibition [3]: 2%
growth inhibition [4]: 97% (active)
outcome [5]: inactive
outcome [6]: inactive
outcome [7]: inactive
outcome [8]: inactive

NCC1CCCN1Cc1ccc(-c2ccc(-c3nc4ccccc4[nH]3)s2)cc1 (configuration not stated)
growth inhibition [1]: 97% (active)
inhibition [2]: 17%
inhibition [3]: -6%
growth inhibition [4]: 98% (active)
outcome [5]: inactive
outcome [6]: inactive
outcome [7]: inactive
outcome [8]: inactive

Cc1ccc(NC(=O)C(C)Sc2n[nH]c(-c3ccccc3Br)n2)cc1 (configuration not stated)
growth inhibition [1]: 90% (active)
inhibition [2]: 2%
inhibition [3]: -4%
growth inhibition [4]: 89% (active)
outcome [5]: inactive
outcome [6]: inactive
outcome [7]: inactive
outcome [8]: inactive

CCN(CC)CCN(Cc1ccc(-c2ccc(C(F)(F)F)cc2)nc1)C(=O)Cn1c(SCc2ccc(F)cc2)nc(=O)c2sccc21
growth inhibition [1]: 66% (active)
inhibition [2]: 43%
inhibition [3]: -2%
growth inhibition [4]: 96% (active)
outcome [5]: inactive
outcome [6]: inactive
outcome [7]: inactive
outcome [8]: inactive
